Assay outcomes as filed in PubChem.
Sampled rows, rich in hits. Any-hit rate of the full collection: about 21%.
MRP resist rev: MRP-mediated drug resistance reversal | differential viability (reversal), % at 10 µM | H69AR cells + 2 uM doxorubicin, CellTiter-Glo, 72 h | hit rate 0.04% among 85,000;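 active means viability drop by adding the cancer drug above about 55%, with treated viability meeting a 40% cutoff, limit read from the data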;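 further: viability without doxorubicin minus viability with 2 µM doxorubicin for each compound; larger differential means the compound sensitizes cells more to doxorubicin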
CYP2C9 inh: human CYP2C9 inhibition | hit rate 20% among 96,000 | P11712 | inhibition, % at 5 µM | CYP2C9 Supersomes, luciferin-H conversion, luminescence;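 active means blocking of liver enzyme CYP2C9 beyond about 50% at 5 µM, limit read from the data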
Target sequence (P11712 whole entry, looked up): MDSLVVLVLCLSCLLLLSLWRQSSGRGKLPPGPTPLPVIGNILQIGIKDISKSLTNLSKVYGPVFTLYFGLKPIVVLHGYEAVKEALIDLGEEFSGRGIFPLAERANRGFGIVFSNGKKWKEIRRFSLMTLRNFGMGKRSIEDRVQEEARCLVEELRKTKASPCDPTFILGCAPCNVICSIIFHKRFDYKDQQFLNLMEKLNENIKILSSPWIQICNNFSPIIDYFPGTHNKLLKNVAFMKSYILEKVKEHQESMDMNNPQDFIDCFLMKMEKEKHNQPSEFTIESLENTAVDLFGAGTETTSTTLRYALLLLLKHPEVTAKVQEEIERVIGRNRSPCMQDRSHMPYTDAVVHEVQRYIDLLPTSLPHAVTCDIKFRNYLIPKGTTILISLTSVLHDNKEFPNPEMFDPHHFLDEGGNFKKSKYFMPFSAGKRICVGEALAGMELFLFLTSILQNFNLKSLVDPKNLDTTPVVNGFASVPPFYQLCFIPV
CYP2C9 act: CYP2C9 (human) activation. recombinant CYP2C9, luciferin-H conversion, luminescence; hits give high values; factor 1 = untreated enzyme, 0 = blocked. AID 1024. hit rate 1.4% among 96,000. activation factor at 5 µM. P11712;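 active means activation factor of 2 or more for CYP2C9 at a 5 µM dose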;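 further: 0 = sulfaphenazole-blocked wells and 1 = vehicle-only wells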
CYP2C19 inhib: blocks human cytochrome P450 2C19 | P33261 | CYP2C19 Supersomes, luciferin-H EGE luminescence, 30 min | inhibition, % at 5 µM | hit rate 21% among 96,000 | AID 778;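 active means CYP2C19 inhibition above a set limit at 5 µM in the primary screen, cut at about 50% in these data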;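 further: plate controls were negative control wells for no effect and 2.5 mM tranylcypromine positive control for full effect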
CYP2C19 activ: cytochrome P450 2C19 (human) activation; 96,000 tested, under 10 active; activation factor at 5 µM; recombinant CYP2C19, luciferin-H EGE luminescence; hits give high values; 0 = fully inhibited enzyme, 1 = untreated enzyme; P33261;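 active means activation factor of at least 2 at 5 µM in the primary screen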;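 further: 0 = wells with 2.5 mM tranylcypromine and 1 = vehicle-only wells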
MRP-1 activ: activators of MRP-1; H69AR cells + doxorubicin, viability rescue, CellTiter-Glo; viability increase, % at 10 µM; AID 799; hit rate 0.61% among 140,000;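 active means viability gain under doxorubicin at or above a set limit, the compound median plus 3 SD, cut at about 4.7% in these data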;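 further: MRP-1 overexpressing cells given doxorubicin 25 µM after compound pretreatment; 18-22 h compound pretreatment then 72 h with doxorubicin before readout; 0% = doxorubicin-only wells and 100% = vehicle-treated cells without doxorubicin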
* = called active by the depositor; nt = no result given.

SMILES | MRP resist rev | CYP2C9 inh | CYP2C9 act | CYP2C19 inhib | CYP2C19 activ | MRP-1 activ
COc1ccc2[nH]cc(CCN=C3SCC(=O)N3C)c2c1 | 3 | 40 | 0.6 | 79* | 0.2 | -2
CC1CCCCN1S(=O)(=O)c1ccc(C(=O)Nc2sccc2C(N)=O)cc1 (stereo unspecified) | -24 | 97* | 0 | -6 | 1.1 | -2
COc1ccc2c(c1)CCc1sc(NC(=O)c3ccco3)nc1-2 | -8 | 99* | 0 | 94* | 0.1 | 0
COc1cccc(C2CC(c3ccc(C)cc3)n3ncnc3N2)c1 (stereo unspecified) | 0 | 63* | 0.4 | 97* | 0 | -1
O=C(Nc1nnc(-c2cccs2)o1)c1cc(-c2ccccc2)nc2ccccc12 | nt | nt | nt | nt | nt | -3
N#CCCN/N=C(/Cc1nc2ccccc2[nH]1)c1cccc(Cl)c1 | nt | 63* | 0.4 | 86* | 0.1 | -2
Cc1nc(-c2ccccc2)sc1C(=O)CSc1ccccc1 | nt | 80* | 0.2 | 4 | 1 | -1
COc1cccc(C2=NOC(C(=O)NC3CCCCC3)C2)c1 (stereo unspecified) | 8 | -190 | 2.9* | 10 | 0.9 | -3
O=S(=O)(NCc1cccnc1)c1ccc(Cl)c(Cl)c1Cl | 19 | -21 | 1.2 | 88* | 0.1 | -3
CCOc1ccc(C(=O)Nc2cc(-c3nc4ccccc4[nH]3)ccc2Cl)cc1[N+](=O)[O-] | nt | nt | nt | nt | nt | -5
CCCC1S/C(=N/N=C/c2ccc(OC)cc2)N(Cc2ccccc2)C1=O (stereo unspecified) | 10 | -1 | 1 | 3 | 1 | 6.0*
C/C(=N\N1CCN(C2c3ccccc3-c3ccccc32)CC1)c1ccncc1 | nt | 52* | 0.5 | 77* | 0.2 | -1
CCCCn1c(SCc2cccnc2)nc2c1c(=O)n(C)c(=O)n2C | 12 | 12 | 0.9 | 9 | 0.9 | 0
COc1ccc(N(CC(=O)Nc2ccc3c(c2)OCO3)S(C)(=O)=O)c(OC)c1 | 3 | 69* | 0.3 | 16 | 0.8 | -2
NC(=O)c1ccccc1NS(=O)(=O)Cc1ccc(Cl)cc1 | 2 | -57 | 1.6 | 66* | 0.3 | 1
CCOC(=O)/C(C#N)=C/c1cc(C)n(-c2ccccc2)c1C | 9 | 54* | 0.5 | 52* | 0.5 | -1
Cc1csc(NC(=O)CSCC(=O)Nc2ccccc2)n1 | 1 | 57* | 0.4 | 50 | 0.5 | -2
COc1ccc(CCCc2nnc(SCC(=O)Nc3cc(C)c(C)cc3Br)o2)cc1 | 3 | 83* | 0.2 | 69* | 0.3 | 1
CCOC(=O)C1CCN(Cc2cnc(Oc3ccc(Cl)cc3C)s2)CC1 | nt | 9 | 0.9 | 1 | 1 | 0
Nc1ccc(S(=O)(=O)c2ccc(Cl)cc2)cc1 | 25 | -274 | 3.7* | 86* | 0.1 | -4
Cc1ccccc1Cn1nc(C)c(NC(=O)c2noc3c2CCCC3)c1C | 1 | 58* | 0.4 | 23 | 0.8 | -2
CCOC(=O)c1cc2sc(C)cc2n1CC(=O)NCCc1ccccc1 | -5 | 46 | 0.5 | 100* | 0 | -1
Cc1nnc(SCCN2CCOCC2)n1C | 8 | nt | nt | nt | nt | -1
CCNC(=O)NC(=O)COC(=O)CCCSc1nc2ccccc2s1 | nt | nt | nt | nt | nt | -1
COc1ccc(-n2nc(C(=O)NCC(=O)NCc3ccc(F)cc3)c3ccccc3c2=O)c(OC)c1 | nt | 51* | 0.5 | 20 | 0.8 | 0
SMILES | MRP resist rev | CYP2C9 inh | CYP2C9 act | CYP2C19 inhib | CYP2C19 activ | MRP-1 activ
CCCC(=O)Nc1ccc2oc(-c3ccncc3)nc2c1 | 13 | 78* | 0.2 | 56* | 0.4 | 0
COc1ccc(OC)c(N(CC(=O)Nc2ccc3c(c2)OCCO3)S(C)(=O)=O)c1 | 2 | 76* | 0.2 | 64* | 0.4 | -3
CCCn1c(CNS(=O)(=O)c2ccc(C)cc2)nc2ccccc21 | -6 | -23 | 1.2 | 36 | 0.6 | -3
CCOC(=O)CSC1=C(C#N)C(c2ccc(C)o2)CC(=O)N1 (stereo unspecified) | 2 | nt | nt | nt | nt | -4
NC(=O)c1ccsc1NC(=O)CSc1nnc(C2CC2)n1Cc1ccccc1 | 6 | 27 | 0.7 | 27 | 0.7 | -3
Cc1csc(=Nc2c(C)n(C)n(-c3ccccc3)c2=O)n1Cc1ccccc1 | -7 | 42 | 0.6 | 82* | 0.2 | 0
CCOC(=O)c1c(NC(=O)CSc2nnc(-c3ccncc3)n2Cc2ccco2)sc(C(C)=O)c1C | 24 | nt | nt | nt | nt | nt
O=C(NN1CCOCC1)C12CC3CC(CC(C3)C1)C2 | nt | nt | nt | nt | nt | 0
O=C(Cc1ccc(F)cc1)NCCc1ccc(F)cc1 | -10 | 52* | 0.5 | 65* | 0.3 | 0
Cc1ccc(O)c(C(=O)c2cnc3c(c2)c(C)nn3-c2ccccc2)c1 | nt | nt | nt | nt | nt | -2
COc1ccc(-c2nnc(SCC(=O)c3cc(C)n(Cc4cccs4)c3C)o2)cc1 | -6 | 78* | 0.2 | 80* | 0.2 | -2
CCn1c(=O)cc(SCC(=O)Nc2cccc(SC)c2)c2ccccc21 | 3 | -39 | 1.4 | 9 | 0.9 | 1
COc1ccc(C(=O)N2CCCC2)cc1 | 3 | -5 | 1 | 3 | 1 | 1
CCOC(=O)Cc1csc(NC(=O)c2ccco2)n1 | -5 | 36 | 0.6 | 46 | 0.5 | 0
CC1(C)CC(=O)C(Sc2ccccc2[N+](=O)[O-])=C(O)C1 | nt | nt | nt | nt | nt | -1
COc1cccc(N2CCN(CC(=O)Nc3nc4c(s3)CC(C)CC4)CC2)c1 (stereo unspecified) | 6 | 53* | 0.5 | 40 | 0.6 | -2
CCN1C(=O)C2(Nc3ccccc3-c3nc4ccccc4n32)c2cc(OC)ccc21 (stereo unspecified) | nt | 69* | 0.3 | 34 | 0.7 | 1
CCOc1ccc(CCNC(=O)COC(=O)c2cccnc2OCC)cc1OCC | 7 | 87* | 0.1 | 77* | 0.2 | -1
Cc1ccc(-c2nc3cccnc3o2)cc1NC(=O)COc1ccc(C(C)(C)C)cc1 | -8 | 55* | 0.4 | 33 | 0.7 | -1
Cc1ccccc1-c1cc(C(=O)Nc2sc(C(=O)OC(C)C)c(C)c2C#N)c2ccccc2n1 | nt | 85* | 0.2 | 44 | 0.6 | -6
COC(=O)c1cc2ccccc2c(-c2c(OC)c(C(=O)OC)cc3ccccc23)c1OC | nt | 81* | 0.2 | 54* | 0.5 | -1
c1ccc(Cc2nnc(N3CCOCC3)c3ccccc23)cc1 | 18 | 34 | 0.7 | 42 | 0.6 | -1
COc1ccc(S(=O)(=O)N(C)CC(=O)NCc2cccnc2)cc1C | -5 | -84 | 1.8 | 80* | 0.2 | -1
CC(=O)C1=C(C)NC(=O)NC1c1ccc(OC2CCCC2)cc1 (stereo unspecified) | 13 | -8 | 1.1 | 32 | 0.7 | 1
Cc1ccc(-n2nnnc2-c2cnn(-c3cccc(F)c3)c2C(F)(F)F)cc1 | 6 | nt | nt | nt | nt | -4
